According to PubChem BioAssay (NCI):
About 79,000 compounds went through this panel and 15% of them were active in at least one assay; those are over-represented in the sample as a whole. Active and inactive are the calls of the source. Cut-off read from the data, not from the text of the source: active = growth inhibition above about 70%; inactive = the rest.

Assay: NCI Yeast Anticancer Drug Screen. Data for the mlh1 rad18 strain (AID 175)
Settings: S. cerevisiae mlh1 rad18 strain growth inhibition; at 50.0 µM; stronger effect = higher value
Protocol: Growth inhibition of yeast strains with defined genetic alterations is measured as a screen for potential anti-cancer activity. Selected strains with alterations in DNA damage repair or cell cycle control were exposed to compounds and growth inhibition was measured relative to vehicle treated controls. The strain used in this assay is mlh1 rad18

SMILES	growth inhibition
COC(=O)Nc1nc2ccc(C(=O)c3cccs3)cc2[nH]1	19% (inactive)
COc1cc([C@@H]2c3cc4c(cc3[C@H](O)[C@H]3COC(=O)[C@H]23)OCO4)cc(OC)c1OC	9% (inactive)
CC(=O)C1CCCCC1	16.8% (inactive)
CC(C)=CC(=O)OC(=O)C=C(C)C	-8.65% (inactive)
Cc1cc2ccccc2c(O)c1C#N	48.9% (inactive)
c1ccc2c(c1)Sc1ccccc1S2	-18.6% (inactive)
NC(C(=O)O)c1ccc([N+](=O)[O-])cc1 (stereo not given)	-14.7% (inactive)
C#CC(C(C)C)N(CCO)CCCC (stereo not given)	16% (inactive)
CCOC(=O)CCCC(=O)OCC	19.6% (inactive)
COc1cc(/C=N\Nc2ccccc2)ccc1OC(=O)c1ccccc1	17.6% (inactive)
CC(C)(C)n1nc(C2CC2)c(Br)c1NC(=O)c1ccccc1F	10.9% (inactive)
O=S(=O)(O)c1ccc(O)c2ccccc12	56.2% (inactive)
C=CCCCCCCCCCOC(C)=O	8.25% (inactive)
CC(C)OC(=O)c1cc(NC(=S)OC(C)C)ccc1Cl	85.1% (active)
COC(=O)C(O)c1ccccc1 (stereo not given)	20% (inactive)
COc1ncnc2c1cnn2C	2.9% (inactive)
C=CCc1cc(C(C)=O)cc(OC)c1O	-19.4% (inactive)
O=C1C=CC(=O)N1c1ccc(I)cc1Cl	22.1% (inactive)
CCOC(=O)/C(=C/c1ccc(OC)cc1)N(CC)CC	-20.4% (inactive)
Cc1cc2nc(CC(=O)c3ccccc3)c(=O)[nH]c2cc1C	31.3% (inactive)

SMILES	growth inhibition
CCOC(=O)CNN	-30.1% (inactive)
O=C(CCl)Nc1ccc2c(c1)C(=O)c1ccc(NC(=O)CCl)cc1C2=O	21.9% (inactive)
Cc1cc(Cc2cc(C)c(N)cc2N)c(N)cc1N	15.9% (inactive)
O=C(O)CCC(=O)OC(C1CO1)C(OC(=O)CCC(=O)O)C1CO1 (stereo not given)	-44.7% (inactive)
CCC(C#N)(CC)c1ccccc1	36.3% (inactive)
CN(C)Cc1cc(C(C)(C)CC(C)(C)C)ccc1O	42.5% (inactive)
O=P(O)(O)OCC(O)CO (stereo not given)	-10.5% (inactive)
O=c1cc(-c2ccccc2)[nH]c2c1CCCC2	-3.5% (inactive)
CCN(CC)c1ccc2nc3ccc(=[N+](CC)CC)cc-3oc2c1	-258% (inactive)
CC1CCC(C(=O)O)N1 (stereo not given)	6.65% (inactive)
CNC(=O)c1ccccc1CC1(O)c2ccccc2Oc2ccccc21	-8.55% (inactive)
CCCCCC(C)(CC(=O)O)CC(=O)O	-15.4% (inactive)
O=[N+]([O-])c1ccc(N=Nc2ccccc2)cc1	14.8% (inactive)
O=C1C[C@H](c2ccccc2)[C@H](c2ccccc2)C1	9.8% (inactive)
NC(=O)c1ccc(N=C(N)N=C(N)N)cc1	-2.05% (inactive)
S=c1nn[nH]c2ccccc12	8.25% (inactive)
Oc1ccccc1-c1nnco1	-8.7% (inactive)
O=C1C=CC2=C3c4cc(O)c(O)cc4CC3(O)COC2=C1O (stereo not given)	-32% (inactive)
CCCCCCCCCCC(C)Br (stereo not given)	1.75% (inactive)
CC(=O)c1ccc2c(ccc3ccccc32)c1	3.9% (inactive)
